Measured values taken from PubChem BioAssay AID1159580 (chemical genetic matrix, 2015).
In all, about 5,500 compounds went through this assay and about 2,000 (36%) were called active. Roughly 18% stayed inconclusive and do not appear here. Cut-off read from the data, not from the text of the source: active = normalized growth mostly below about 0.91 (no sharp cut-off); inconclusive = no clear call, values can overlap the other calls; inactive = mostly above about 0.92. The list shows a part of the results.

Test: chemical genetic growth profiling, strain panel (AID 1159580);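 note: tested at 20 µM; growth read once vehicle control cultures reached saturation at 30 °C; 1 = growth at the plate median or of vehicle wells; lower values mean less growth of the strain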
Conditions: S. cerevisiae deletion strains, growth OD

Measured: normalized growth

COc1cc2c(CCNC(C)=O)c[nH]c2cc1O
inactive: locus YAL013W, strain DEP1, stronger effect = lower value 1.02 | locus YAL040C, strain CLN3, stronger effect = lower value 1.01 | locus YCL061C, strain MRC1 (second series), stronger effect = lower value 1.01 | locus YDR150W, strain NUM1, stronger effect = lower value 1.01 | locus YDR363W, strain ESC2, stronger effect = lower value 1.02 | locus YER002W, strain NOP16, stronger effect = lower value 1.02 | locus YGR078C, strain PAC10, stronger effect = lower value 1 | locus YJR075W, strain HOC1, stronger effect = lower value 1.02 | locus YMR307W, strain GAS1, stronger effect = lower value 1 | locus YNL128W, strain TEP1, stronger effect = lower value 1.02 | locus YNL175C, strain NOP13, stronger effect = lower value 0.998 | locus YNL197C, strain WHI3, stronger effect = lower value 1.02 | locus YNL224C, strain SQS1, stronger effect = lower value 0.996 | locus YOR083W, strain WHI5 (second series), stronger effect = lower value 1 | locus YPL055C, strain LGE1, stronger effect = lower value 1.02
